This is a sample that favours compounds with a hit; in the whole collection about 2.9% have one here.
SNCA expr inhib = inhibitors of alpha-synuclein (SNCA) gene expression; HEK-293 SNCA-luciferase knock-in, luminescence, 24 h; Potency, µM (series often up to 57.2 µM), inactives show at the top dose activity change, negative = inhibition, most hits filed as inhibitors; actives 0.17% (n = 140,000); AID 1671194;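 also: potency is read from the fitted curve at half-maximal effect; plate controls were DMSO cells for no effect and cell-free wells for full effect; nearly all actives have a fitted effect of over 45% in size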
KDM5B inh = KDM5B demethylase inhibition; Q9UGL1; KDM5B demethylase, FDH-coupled NADH fluorescence (FDH is formaldehyde dehydrogenase); Potency, µM (titrated, usually from 57.7 µM), usual class: inhibitors; actives 2.6% (n = 220,000); also: potency is read from the fitted curve at half-maximal effect; 0% is about no effect; nearly all actives have a fitted effect of over 70% in size
Target sequence (Q9UGL1 whole entry, looked up): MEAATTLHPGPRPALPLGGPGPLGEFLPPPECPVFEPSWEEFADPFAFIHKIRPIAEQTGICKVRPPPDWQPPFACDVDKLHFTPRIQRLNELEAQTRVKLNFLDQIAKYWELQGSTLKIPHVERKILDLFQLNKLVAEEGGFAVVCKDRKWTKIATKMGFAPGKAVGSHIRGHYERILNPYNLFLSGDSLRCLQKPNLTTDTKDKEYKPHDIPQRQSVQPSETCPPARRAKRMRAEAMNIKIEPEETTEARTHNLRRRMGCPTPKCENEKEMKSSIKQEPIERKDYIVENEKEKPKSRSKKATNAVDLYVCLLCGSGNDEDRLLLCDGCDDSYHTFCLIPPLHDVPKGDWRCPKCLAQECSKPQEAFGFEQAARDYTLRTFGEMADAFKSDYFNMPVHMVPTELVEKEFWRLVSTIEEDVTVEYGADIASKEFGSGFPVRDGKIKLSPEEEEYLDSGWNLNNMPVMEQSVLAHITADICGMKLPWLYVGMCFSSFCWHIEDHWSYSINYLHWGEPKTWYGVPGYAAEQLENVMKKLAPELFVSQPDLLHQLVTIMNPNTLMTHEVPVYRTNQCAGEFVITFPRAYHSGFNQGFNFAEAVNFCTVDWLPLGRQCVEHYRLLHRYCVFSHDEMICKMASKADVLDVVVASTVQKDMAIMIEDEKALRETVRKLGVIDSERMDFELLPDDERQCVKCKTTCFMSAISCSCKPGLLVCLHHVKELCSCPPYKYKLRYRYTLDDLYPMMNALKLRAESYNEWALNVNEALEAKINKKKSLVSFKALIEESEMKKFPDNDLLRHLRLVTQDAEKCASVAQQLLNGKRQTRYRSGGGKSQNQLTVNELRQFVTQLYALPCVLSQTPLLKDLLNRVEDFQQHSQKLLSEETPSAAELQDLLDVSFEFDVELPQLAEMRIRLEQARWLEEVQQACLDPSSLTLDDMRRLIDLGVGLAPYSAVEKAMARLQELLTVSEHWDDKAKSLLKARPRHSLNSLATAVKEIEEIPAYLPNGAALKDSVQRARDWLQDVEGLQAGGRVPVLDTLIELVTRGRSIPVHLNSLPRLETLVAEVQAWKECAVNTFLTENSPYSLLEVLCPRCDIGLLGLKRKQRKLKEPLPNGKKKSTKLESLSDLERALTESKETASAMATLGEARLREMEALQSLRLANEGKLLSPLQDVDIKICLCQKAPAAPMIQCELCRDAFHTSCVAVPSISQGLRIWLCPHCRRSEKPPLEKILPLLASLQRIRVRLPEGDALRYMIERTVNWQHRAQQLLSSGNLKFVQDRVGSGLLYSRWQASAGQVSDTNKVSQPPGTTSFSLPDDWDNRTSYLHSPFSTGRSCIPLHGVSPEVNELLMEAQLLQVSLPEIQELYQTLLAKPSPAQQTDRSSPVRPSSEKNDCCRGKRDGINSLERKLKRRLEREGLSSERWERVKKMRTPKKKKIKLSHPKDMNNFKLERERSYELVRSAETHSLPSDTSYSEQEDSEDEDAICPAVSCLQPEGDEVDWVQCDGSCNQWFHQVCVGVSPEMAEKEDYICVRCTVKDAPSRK
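Compound dilutions met 200 nM (final) KDM5BΔAP for 10 min at room temperature before substrate addition. The substrate mix held 12.5 µM H3K4me3 with cofactors 25 µM α-ketoglutarate and 50 µM Fe²⁺. NADH signal gain over 30 min defined activity.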
HEK293 viab = cell viability loss counter-screen. HEK-293-SNCA-luc viability, GF-AFC fluorescence, 24 h. actives 0.12% (n = 150,000). Potency, µM (series often up to 57.1 µM), without a hit: at the top dose activity change, negative = cytotoxicity, actives largely listed as cytotoxic;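 also: potency is read from the fitted curve at half-maximal effect; 0% = DMSO-treated cells and -100% = medium-only wells without cells; nearly all actives have a fitted effect of over 30% in size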
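HEK-293-SNCA-luc cells (1500/well) plated 24 h, then exposed 24 h to a dilution series; GF-AFC added 30 min at 37C, fluorescence 405/540 nm; normalised to medium-only and DMSO wells, Hill fit.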
IP6K1 inh = IP6K1 kinase inhibition | actives 0.81% (n = 140,000) | Q92551 | IP6K1 kinase, ADP-Glo luminescence, 2 h; hits give low values | activity change, % (series mostly up to about 58 µM); in the data active = activity change below about -25%; also: % is scaled to controls: 0 for no effect and ±100 for the full control effect
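ADP-Glo luminescence measures ADP made by human IP6K1 during a 2 h RT reaction with ATP/IP6 (mix at 1.3 mM/130 uM); top library doses 57.5 and 19.1 uM final.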
The depositor's hits bear a star; i = inactive; ? = inconclusive; . = no result shown; [ ] = another dose, or the depositor's remark. Unless noted, calls follow the shape of the dose curve; as a rule, active = well fitted curve in the direction sought with a large enough effect; inconclusive = small, poorly fitted or top-dose-only effect, or another doubt; inactive = no such curve, though single readings can be large; an effect the other way counts as inactive or inconclusive.

SMILES | SNCA expr inhib | KDM5B inh | HEK293 viab | IP6K1 inh
O=C(c1ccccc1)N1CCn2c(nn(-c3ccc(C(F)(F)F)cc3)c2=O)C1 | -8% | ? | 8% | 7
CCC(CC)C(=O)NC[C@H]1O[C@@H](CC(=O)N2CCN(c3ccccn3)CC2)[C@H](O)[C@@H]1O | 6%[87.6 µM] | 32µM* | 4%[87.6 µM] | 2
CCOc1cccc(CNC(=O)CCC2CCN(S(=O)(=O)c3ccccc3)CC2)c1 | -22% | i | -7% | 4
COc1ccc(CCc2nc3nccc(-c4ccc5c(c4)OCCCO5)n3n2)cc1OC | -12% | ? | 5% | 3
O=C(Cc1c[nH]c2ncc(-c3cccnc3)cc12)Nc1ccc(F)cc1 | -18%[87.6 µM] | i | -8%[87.6 µM] | -17
CC(C)(C)c1nc(C(=O)N2CCN(c3ncccn3)CC2)n2ccccc12 | 16% | 79µM* | 1% | -11
COc1cccc(CN2C(=O)CCCCC2C(=O)N2CCN(c3ccccn3)CC2)c1 (centres undefined) | -13% | . | -20% | -10
Cn1cc(-c2cnc(Nc3ccncc3)c3c2CCO3)cn1 | 8%[87.6 µM] | 35µM* | 2%[87.6 µM] | -7
C#CCN(C)C(=O)CC1COc2ccc(C(=O)NCCOC)cc2N1C (centres undefined) | -12% | 32µM* | -1% | 8
Cc1cccc(N(C)c2ccc3cc(S(=O)(=O)N4CCCC4)ccc3n2)c1 | -7% | ? | 6% | 18
O=C(c1ccccc1)N1CCC2(CC1)NCc1ccccc1NC2=O | -1% | 89µM* | 1% | 16
Cn1cc(-c2cc(=O)c3ccnc(NCc4ccc5c(c4)OCO5)c3o2)cn1 | 6%[87.6 µM] | 32µM* | -3%[87.6 µM] | -16
CNC(=O)c1cc(-c2ccc(OC)c(OC)c2)cc2c1OCCN2Cc1cccnc1 | 62%[87.6 µM] | 32µM* | -5%[87.6 µM] | -24
Cn1cc(-c2cccc(C(F)(F)F)c2)c2nc(CNc3ccccc3)cn2c1=O | ? | 35µM* | -28%[87.6 µM] | 3
Cc1noc([C@@H]2CN(C(=O)c3ccc4cc[nH]c4c3)C[C@H]2CO)n1 | 6% | 25µM* | -5% | -5
O=C(NCc1ccc2c(c1)OCO2)c1nc(-c2cccc(C(F)(F)F)c2)c2cnccn12 | -16% | 28µM* | -7% | 1
CNC(=O)Nc1cccn2nc(-c3ccccc3)nc12 | 176% | 25µM* | 2% | 19
OC[C@@H]1O[C@H](CNC2CCOCC2)[C@H](N2CCN(c3ccccn3)CC2)[C@@H]1O | 9% | ? | 3% | 0
O=C(NC1CCNCC1)c1cc(C2CC2)nc2onc(C3CCCN3)c12 (centres undefined) | -14% | 79µM* | 8% | -4
COc1ccc(CNC(=O)C[C@@H]2C[C@@H](C(C)C)[C@H](CNC(C)=O)C=C2C)cc1 | -23%[87.6 µM] | 35µM* | -28%[87.6 µM] | -7
O=C(NC1CCN(c2ccc(=O)n(CC3CC3)n2)CC1)c1cnccn1 | ? | ? | -3% | -11
Cc1noc(C)c1[S+](=O)([O-])N1CCC2(CC1)CC(=O)c1ccccc1O2 | 6% | 20µM* | -2% | 11
O=C(Nc1cccc(C(F)(F)F)c1)c1ccc(Cl)c(N2C(=O)CCS2(=O)=O)c1 | . | i | . | .
O=C(c1nc(-c2ccc(F)cc2)c2ccccn12)N1CCCC1 | 14%[87.6 µM] | i | -17%[87.6 µM] | 0
Cc1cccn2c(CNC(=O)CCc3cc4n(n3)CCCNC4)cnc12 | 24% | 25µM* | -8% | -7
SMILES | SNCA expr inhib | KDM5B inh | HEK293 viab | IP6K1 inh
Cn1ncc2c(C(=O)NCc3cccs3)cc(-c3ccc(F)cc3)nc21 | . | . | . | -6
Cc1cccc(C)c1OCc1cc(=O)n2c(-c3ccccc3)csc2n1 | -4% | i | 6% | -11
O=C1c2cc(N3CCOCC3)nc(-c3cccc(CO)c3)c2CN1Cc1ccccc1 | -9%[87.6 µM] | 35µM* | -13%[87.6 µM] | 3
CC(C)c1noc(-c2cccn3c(CNC(=O)c4ccccc4Cl)nnc23)n1 | -13% | 10µM* | 4% | -2
CCc1c(C)sc(NC(=O)c2cccnc2)c1C#N | . | i | . | .
CSc1cccc(NC(=O)c2cc3c(N4CCCC4)nc(C)cn3n2)c1 | 20% | i | 2% | 0
CN(Cc1ccco1)C(=O)c1ccc(-c2ccc(N3CCCCCC3)nc2)cc1 | 31% | 28µM* | -7% | -6
O=C(c1ccnc2[nH]ccc12)N1CCOCC1 | 26%[87.6 µM] | 126µM* | -2%[87.6 µM] | 17
O=C(c1ccccn1)N1CCN(Cc2ccc(=O)n(CC3CC3)c2)CC1 | 20% | 16µM* | 2% | 1
CN1CCN(CC(=O)Nc2cccc(C(=O)Nc3cccc(C(F)(F)F)c3)c2)CC1 | . | i | . | .
O=C(NCc1ccc2c(c1)OCO2)c1nc(-c2cccnc2)c2cnccn12 | 2% | 28µM* | 3% | 1
O=C(N[C@H]1CCOC[C@H]1C1CCOCC1)c1ccccc1-c1ccccc1 | -12% | i | -2% | -5
CN(C)CCCOCC1(C)COc2ccc(C(=O)Nc3ccc(F)c(Cl)c3)cc2N1 (centres undefined) | 84%[87.6 µM] | 28µM* | -1%[87.6 µM] | -8
CCC(=O)N1CCc2cc(Br)cc(S(=O)(=O)NCCCN(CC)Cc3ccccc3)c21 | . | i | . | .
COc1ccc(C(=O)N2CCc3nc(C4CC4)nc(-c4ccc(OC)cc4)c3C2)cc1 | -13% | i | -21% | -11
CC(C)NC(=O)c1nc(-c2ccc(Cl)cc2)c2ccccn12 | 6% | 89µM* | 8% | -20
Cc1ccccc1-c1cnc2[nH]cc(CC(=O)NCc3cccnc3)c2c1 | -15%[87.6 µM] | ? | 0%[87.6 µM] | -7
O=C(N[C@H](Cc1ccncc1)C1CC(O)C1)c1cccn2cnnc12 (some centres undefined) | 19% | 22µM* | 3% | -8
CN(C)c1cc(=O)c2ccnc(-c3ccc(O)c(F)c3)c2o1 | 56%[87.6 µM] | ? | 1%[87.6 µM] | -23
CCc1noc(-c2cccn3c(CNC(=O)Cc4cccc(F)c4)nnc23)n1 | -14% | 25µM* | -6% | 8
COc1cccc(CCC(=O)NCc2nnc3c(-c4nc(C)no4)cccn23)c1 | -17% | ? | -7% | 4
COC(=O)[C@@H]1Cc2c([nH]c3ccccc23)[C@H]2C[C@@H](NCc3cccnc3)C[C@@H](c3ccc(F)c(F)c3)N21 | -18% | 25µM* | -16% | -1
O=C(c1cc(F)ccc1Cl)N1CCC2(CC1)NC(=O)N(Cc1ccccc1)C2=O | -14% | i | -2% | 6
COc1ccc(C(=O)N2CC(Oc3ccccc3-c3nc(-c4ccccc4)no3)C2)cc1 | -31% | 25µM* | ? | 17
Cc1ccc(C(=O)N2CCC(N(C(=O)Cc3ccccc3)C3CCOCC3)CC2)cc1F | -8% | . | 7% | 14
SMILES | SNCA expr inhib | KDM5B inh | HEK293 viab | IP6K1 inh
COc1ccccc1Cn1c(=O)c(C(=O)NCCc2ccccc2)nc2cccnc21 | -20% | . | -4% | -2
Cc1ccc(C(=O)N2CCN(c3ccc4nnc(-c5ccccc5)n4n3)CC2)cc1 | . | . | . | 4
O=C(c1cc(CN2CCOCC2)on1)N1CCc2c(nc3cc(-c4ccccc4)[nH]n3c2=O)C1 | -1% | 28µM* | -1% | 0
Fc1cccc(Cc2noc(-c3nc(-c4ccc5c(c4)OCO5)no3)n2)c1 | 21% | 25µM* | 6% | -2
CN1Cc2ccc(NCc3ccccc3)nc2C(C)(C(=O)NCc2cccs2)C1 (centres undefined) | -28%[87.6 µM] | ? | -17%[87.6 µM] | -6
COC(=O)N1CCN(C(=O)c2nc3cccnc3n(C3CCCC3)c2=O)CC1 | 33% | . | 13% | -3

Assay outcomes deposited in PubChem by National Center for Advancing Translational Sciences (NCATS).
